In assay [1] the test system is Wnt5a (protein binding on small-molecule microarray). The assay can be described thus: Wnt5a binders on small-molecule microarray, primary screen, biophysical, 635/667 nm fluorescence (AID 1142).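 Further: fluorescence read at 667 nm with signal to noise per printed feature.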 As to conditions: 635 nm fluorescence, higher = more signal.
A short description of assay [2]: cell viability in Huh7 cells, primary screen, cytotoxicity control for HCV replication inhibitor project, CellTiter-Glo luminescence, basal, 48 h (AID 1143).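 Further: Huh7 hepatoma cells carrying a hepatitis C replication reporter with no stimulus; test concentration not given here.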 The settings on record: Huh7 HCV replicon, higher = more signal, called active from +8 up or from −8 down. In general terms: In ATP-based viability assays light output follows the ATP content of the culture.
Assay [3] in a line: P. aeruginosa biofilm formation inhibitors, primary screen, PAO1 strain, BacTiter-Glo luminescence, LB-PBS (AID 1144). The settings on record: 12 h, higher = more signal.
Assay [4] in a line: CREB reporter modulators without forskolin, primary screen, cell-based, PC12, CRE-LacZ reporter, unstimulated (AID 1145). The settings on record: no forskolin, luminescence, 4.5 h, higher = more signal, called active from +8 up or from −8 down.
Assay [5] is described as follows: CREB reporter modulators under forskolin, primary screen, cell-based, PC12, CRE-LacZ reporter, forskolin-stimulated (AID 1146).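 Further: PC12 cells with 6xCRE LacZ reporter stimulated by forskolin 10 µM; beta-galactosidase reporter signal reflecting CREB driven transcription.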 The settings on record: luminescence, 4.5 h, higher = more signal, called active from +8 up or from −8 down.
Assay [6] concerns the target Streptavidin (Streptomyces avidinii) (UniProt P22629). The assay can be described thus: streptavidin binders on small-molecule microarray, primary screen, artefact control for SMM compound annotation, biophysical, 635/667 nm fluorescence (AID 1147).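 Further: signal reflects streptavidin binding to arrayed compounds as a control protein.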 The settings on record: streptavidin binding, higher = more signal.
Assay [7] in a line: small-molecule binders of probe aInhba, primary screen, biochemical, small-molecule microarray, 635/667 nm fluorescence (AID 1148).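 Further: score merges 667nm spot fluorescence with signal-to-noise for antibody binding to printed compounds.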 As to conditions: higher = more signal.
Assay [8] deals with Torsin-1A (Homo sapiens) (UniProt O14656). Kind of assay: torsin A binders from cell lysate, primary screen, small-molecule microarray, wild-type, 635/667 nm (AID 1149). The settings on record: COS7 hTOR1A-WT lysate, 635 nm fluorescence, higher = more signal.
Sequence of Torsin-1A (Homo sapiens) (O14656 whole entry, looked up): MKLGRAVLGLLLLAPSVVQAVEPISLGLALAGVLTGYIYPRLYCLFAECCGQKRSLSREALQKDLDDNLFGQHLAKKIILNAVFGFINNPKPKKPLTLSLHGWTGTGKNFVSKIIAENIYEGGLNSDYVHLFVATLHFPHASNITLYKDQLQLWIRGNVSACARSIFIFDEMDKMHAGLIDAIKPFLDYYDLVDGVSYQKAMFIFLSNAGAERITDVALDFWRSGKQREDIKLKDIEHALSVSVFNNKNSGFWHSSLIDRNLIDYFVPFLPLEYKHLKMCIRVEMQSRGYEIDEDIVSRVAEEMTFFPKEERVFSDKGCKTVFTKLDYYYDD
The target is the same in assay [9]. The assay can be described thus: small-molecule binders of mutant TOR1A in lysate, primary screen, cell lysate, small-molecule microarray, COS7 lysate, 635/667 nm fluorescence (AID 1150).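 Further: score pools 667 nm emission and signal to noise measuring lysate protein binding.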 As to conditions: COS7 hTOR1A mutant lysate, 635 nm fluorescence, higher = more signal.
Assay [10] has as its system Sonic hedgehog protein (Shh). Kind of assay: small-molecule binders of Shh protein, primary screen, biochemical, small-molecule microarray, 635/667 nm fluorescence (AID 1151).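 Further: Shh protein binding to compounds spotted on small-molecule microarray slides; score combines spot fluorescence intensity with signal-to-noise across triplicate slides.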 The settings on record: small-molecule microarray binding, 635 nm fluorescence; higher = more signal.

Here are results for six molecules from PubChem BioAssay.

Calls of active or inactive are those of the source. Unless noted, how the calls were made is not given here.

Sequence of Streptavidin (Streptomyces avidinii) (P22629 whole entry, looked up): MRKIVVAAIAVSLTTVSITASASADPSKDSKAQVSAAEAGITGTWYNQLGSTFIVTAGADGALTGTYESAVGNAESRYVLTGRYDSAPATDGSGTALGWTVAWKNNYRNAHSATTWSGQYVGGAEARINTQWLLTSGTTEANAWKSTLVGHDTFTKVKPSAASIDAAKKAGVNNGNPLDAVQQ

For the molecule `CCCC[C@@H](O)C1=C(COc2ccccc2)Cn2c(=O)n(-c3ccccc3)c(=O)n2[C@H]1CO`, the composite z-score is -0.154 in assay [1]; -0.447 in assay [6]; -0.0762 in [7]; -0.218 in the assay with Torsin-1A (Homo sapiens) [8]; -0.348 with Torsin-1A (Homo sapiens) [9]; -0.0649 in assay [10]. Besides, the z-score is -1.86 (inactive) in assay [2], -0.569 (inactive) in [3], 1.67 (inactive) in [4] and -1.23 (inactive) in assay [5].

On to `COCCOC(=O)N1C(=O)[C@@]2(c3cc(C#CCNC(N)=O)ccc31)[C@H](c1ccc(OCCO)cc1)N1[C@H](c3ccccc3)[C@H](c3ccccc3)OC(=O)[C@H]1[C@@H]2C(=O)N1CCN(c2ncccn2)CC1`, for which the composite z-score in [1] is 0.333; in [6], 0.651; in assay [7], -0.024; with Torsin-1A (Homo sapiens) [8] it was 0.833; in the assay with Torsin-1A (Homo sapiens) [9], 0.581; in [10], 0.983. For the same molecule, the z-score in assay [2] is 0.0075 (inactive); in assay [3], 0.443 (inactive); in [4] it was 0.212 (inactive); in assay [5], 0.675 (inactive).

Turning to `O=C1C[C@@](C(=O)NCc2ccccc2)(c2ccc([N+](=O)[O-])cc2)[C@@H](c2ccc(CO)cc2I)N1C1CCCCC1`, the composite z-score in [1] is 0.286; in assay [6], 0.0068; in assay [7], 0.572; with Torsin-1A (Homo sapiens) [8], 0.89; with Torsin-1A (Homo sapiens) [9] it was 0.217; in assay [10] it was 1.13. The z-score in assay [2] is -4.73 (inactive); in assay [3], 0.781 (inactive); in assay [4] it was 0.234 (inactive); in [5], 0.583 (inactive).

With `N#Cc1ccc(NN2C(C(O)c3ccccc3)C=CC3C(=O)N(c4ccccc4)C(=O)C32)cc1` (stereo not given), the composite z-score is 0.213 in [1]; 0.475 in assay [6]; 0.11 in assay [7]; 0.408 with Torsin-1A (Homo sapiens) [8]; -0.0163 with Torsin-1A (Homo sapiens) [9]; -0.67 in assay [10]. For the same molecule, the z-score in assay [2] is 0.574 (inactive); in assay [3] it was -0.121 (inactive); in [4] it was -1.11 (inactive); in assay [5], 1.06 (inactive).

For `C=CCC(OC(C)=O)[C@@H]1[C@@H](N(Cc2cc3ccccc3o2)C(=O)Cc2ccc(OC)cc2)c2cc(OCCCO)ccc2N1C(=O)c1ccc(-c2ccccc2)cc1` (stereo not given in full), the composite z-score in assay [1] was 0.0628; in [6], 0.215; in [7] it was 0.105; with Torsin-1A (Homo sapiens) [8], 0.176; in the assay with Torsin-1A (Homo sapiens) [9], 0.262; in assay [10] it was 0.0275. The z-score in assay [2] is -0.279 (inactive); in [3], -0.866 (inactive); in assay [4] it was 2.47 (inactive); in [5], -0.362 (inactive).

As to `CO[C@H]1O[C@H](CO)[C@@H](OC(=O)Nc2ccc(C(F)(F)F)cc2)[C@H](OC(=O)Nc2ccccc2)[C@H]1OC(=O)Nc1ccccc1`, the composite z-score worked out at 0.71 in assay [1]; 1.22 in [6]; 0.3 in assay [7]; 0.386 in the assay with Torsin-1A (Homo sapiens) [8]; 0.183 in the assay with Torsin-1A (Homo sapiens) [9]; 1.2 in assay [10]. For the same molecule, the z-score in [2] was -5.9 (inactive); in [3] it was -0.109 (inactive); in [4], 3.11 (inactive); in [5], -1.51 (inactive).
